# Data taken from the supplement of paper PMC11732987, “Enantioselective OTUD7B fragment discovery through chemoproteomics screening and high-throughput optimisation” (Communications Chemistry, 2025).
# Values without a mark were called inactive.
# Key:
# Assay in all cases: log2 ratio of Biotin-Ahx-Ub-VS probe labelling (fragment/DMSO); higher = less target engagement (more negative = stronger competition), active = hit call of the paper (q ≤ 0.05, log2 ratio ≤ -1)
# Conditions in all cases: compound concentration: 200 uM; treatment time: 3 h
# USP19 = target: T1, USP19 (UniProt O94966)
# T1 sequence (whole entry): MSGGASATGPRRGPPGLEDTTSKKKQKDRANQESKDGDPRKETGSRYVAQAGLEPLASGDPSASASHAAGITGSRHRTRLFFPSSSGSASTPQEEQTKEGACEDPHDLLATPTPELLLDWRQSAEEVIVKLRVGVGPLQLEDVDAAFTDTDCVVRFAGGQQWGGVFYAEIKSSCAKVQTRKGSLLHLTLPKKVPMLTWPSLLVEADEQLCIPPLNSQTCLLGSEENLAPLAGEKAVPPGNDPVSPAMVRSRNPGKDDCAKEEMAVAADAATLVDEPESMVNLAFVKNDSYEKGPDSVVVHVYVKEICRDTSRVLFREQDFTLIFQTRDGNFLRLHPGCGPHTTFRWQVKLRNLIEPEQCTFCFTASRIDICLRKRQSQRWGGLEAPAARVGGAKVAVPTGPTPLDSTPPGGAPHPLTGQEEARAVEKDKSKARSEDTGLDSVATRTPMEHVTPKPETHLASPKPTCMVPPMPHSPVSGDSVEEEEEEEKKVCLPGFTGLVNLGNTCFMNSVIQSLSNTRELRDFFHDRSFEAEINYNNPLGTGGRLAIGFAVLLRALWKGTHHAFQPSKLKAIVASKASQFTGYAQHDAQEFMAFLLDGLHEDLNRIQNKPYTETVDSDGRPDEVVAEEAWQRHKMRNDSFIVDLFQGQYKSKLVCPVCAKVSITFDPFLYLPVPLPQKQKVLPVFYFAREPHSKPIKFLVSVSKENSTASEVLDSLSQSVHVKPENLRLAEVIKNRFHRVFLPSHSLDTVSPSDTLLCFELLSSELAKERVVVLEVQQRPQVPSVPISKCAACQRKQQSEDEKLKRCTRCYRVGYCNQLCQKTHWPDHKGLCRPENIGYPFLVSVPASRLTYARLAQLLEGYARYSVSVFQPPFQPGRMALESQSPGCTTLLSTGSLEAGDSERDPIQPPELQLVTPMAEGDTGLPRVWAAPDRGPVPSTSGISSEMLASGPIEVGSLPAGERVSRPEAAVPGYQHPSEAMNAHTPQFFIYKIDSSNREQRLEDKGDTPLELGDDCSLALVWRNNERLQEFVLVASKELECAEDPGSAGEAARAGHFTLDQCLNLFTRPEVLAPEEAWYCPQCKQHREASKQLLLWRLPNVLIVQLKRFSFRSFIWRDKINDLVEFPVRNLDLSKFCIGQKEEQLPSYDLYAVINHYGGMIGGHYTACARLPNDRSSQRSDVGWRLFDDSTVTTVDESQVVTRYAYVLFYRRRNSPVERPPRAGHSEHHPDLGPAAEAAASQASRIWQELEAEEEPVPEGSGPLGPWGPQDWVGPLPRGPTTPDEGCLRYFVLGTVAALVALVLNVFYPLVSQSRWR
# How it was run: (§1)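 Global-median-normalised Spectronaut label-free quantities were compared by unpaired t-test, and values are average log2 ratios of fragment over vehicle. Only proteins with ≥2 unique peptides were used. HEK293T lysate (495 µg per sample) was treated in triplicate with fragment at 200 µM or vehicle for 3 h and then with Biotin-Ahx-Ub-VS at 0.5 µM final for 1 h. Labelled DUBs were then NeutrAvidin-enriched, digested with LysC and trypsin, and run by diaPASEF LC-MS/MS.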
# USP24 = USP24 (UniProt Q9UPU5)
# How it was run: as §1
# USP25 = target: T2, USP25 (UniProt Q9UHP3)
# T2 sequence (whole entry): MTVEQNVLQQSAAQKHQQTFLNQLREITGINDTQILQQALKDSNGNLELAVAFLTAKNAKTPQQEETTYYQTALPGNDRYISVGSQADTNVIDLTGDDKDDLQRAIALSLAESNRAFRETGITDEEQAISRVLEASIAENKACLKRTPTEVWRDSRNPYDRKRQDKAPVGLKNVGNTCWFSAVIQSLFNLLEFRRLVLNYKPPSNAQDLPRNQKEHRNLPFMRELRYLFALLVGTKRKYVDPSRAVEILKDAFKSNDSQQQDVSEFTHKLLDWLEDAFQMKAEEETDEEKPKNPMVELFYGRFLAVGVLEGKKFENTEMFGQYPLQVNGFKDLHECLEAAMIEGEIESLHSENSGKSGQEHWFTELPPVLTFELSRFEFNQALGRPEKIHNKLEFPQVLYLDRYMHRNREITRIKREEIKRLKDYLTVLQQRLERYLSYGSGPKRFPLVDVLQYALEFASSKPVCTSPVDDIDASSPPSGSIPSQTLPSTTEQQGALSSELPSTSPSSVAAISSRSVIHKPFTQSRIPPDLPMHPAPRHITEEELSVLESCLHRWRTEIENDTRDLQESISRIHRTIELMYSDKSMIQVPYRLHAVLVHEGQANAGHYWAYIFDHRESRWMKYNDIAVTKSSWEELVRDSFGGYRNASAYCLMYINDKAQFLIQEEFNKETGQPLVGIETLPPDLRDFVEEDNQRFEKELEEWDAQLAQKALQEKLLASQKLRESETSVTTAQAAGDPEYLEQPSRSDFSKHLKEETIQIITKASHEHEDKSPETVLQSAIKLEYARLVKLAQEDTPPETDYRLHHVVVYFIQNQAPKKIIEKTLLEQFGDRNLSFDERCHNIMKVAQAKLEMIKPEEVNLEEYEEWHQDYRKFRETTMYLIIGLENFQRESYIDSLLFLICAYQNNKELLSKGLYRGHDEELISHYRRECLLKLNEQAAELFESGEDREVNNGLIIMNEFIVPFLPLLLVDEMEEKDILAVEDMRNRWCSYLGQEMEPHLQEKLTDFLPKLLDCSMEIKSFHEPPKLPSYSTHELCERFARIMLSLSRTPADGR
# How it was run: as §1
# USP28 = target: T3, USP28 (UniProt Q96RU2)
# T3 sequence (whole entry): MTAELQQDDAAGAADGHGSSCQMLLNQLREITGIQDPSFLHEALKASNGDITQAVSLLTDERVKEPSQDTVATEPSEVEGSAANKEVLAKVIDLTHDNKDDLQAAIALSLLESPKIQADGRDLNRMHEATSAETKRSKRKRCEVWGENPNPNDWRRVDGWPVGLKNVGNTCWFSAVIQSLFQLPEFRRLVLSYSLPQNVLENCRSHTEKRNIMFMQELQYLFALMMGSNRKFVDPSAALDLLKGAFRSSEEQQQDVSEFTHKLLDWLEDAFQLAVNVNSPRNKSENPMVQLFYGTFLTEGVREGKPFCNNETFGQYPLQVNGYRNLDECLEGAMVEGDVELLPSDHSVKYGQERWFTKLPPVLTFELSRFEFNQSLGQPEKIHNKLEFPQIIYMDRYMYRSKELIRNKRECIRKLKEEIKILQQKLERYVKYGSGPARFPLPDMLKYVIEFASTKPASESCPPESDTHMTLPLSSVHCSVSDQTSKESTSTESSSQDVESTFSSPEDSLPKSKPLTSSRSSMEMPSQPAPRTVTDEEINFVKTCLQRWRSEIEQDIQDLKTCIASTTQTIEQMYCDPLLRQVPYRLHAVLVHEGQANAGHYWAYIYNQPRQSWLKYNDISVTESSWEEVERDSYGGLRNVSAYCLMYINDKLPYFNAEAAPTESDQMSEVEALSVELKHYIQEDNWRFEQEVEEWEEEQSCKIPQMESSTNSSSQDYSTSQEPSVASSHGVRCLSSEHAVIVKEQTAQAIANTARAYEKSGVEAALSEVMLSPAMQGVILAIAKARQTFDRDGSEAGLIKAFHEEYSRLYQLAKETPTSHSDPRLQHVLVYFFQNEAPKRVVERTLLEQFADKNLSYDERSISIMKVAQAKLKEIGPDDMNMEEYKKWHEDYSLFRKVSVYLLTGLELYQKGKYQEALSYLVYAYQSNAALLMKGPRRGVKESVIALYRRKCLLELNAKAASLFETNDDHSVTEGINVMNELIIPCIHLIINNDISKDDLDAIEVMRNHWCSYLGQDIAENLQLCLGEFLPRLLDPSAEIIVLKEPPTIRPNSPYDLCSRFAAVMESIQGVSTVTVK
# How it was run: as §1
# Chain of USP24 (Q9UPU5 whole entry): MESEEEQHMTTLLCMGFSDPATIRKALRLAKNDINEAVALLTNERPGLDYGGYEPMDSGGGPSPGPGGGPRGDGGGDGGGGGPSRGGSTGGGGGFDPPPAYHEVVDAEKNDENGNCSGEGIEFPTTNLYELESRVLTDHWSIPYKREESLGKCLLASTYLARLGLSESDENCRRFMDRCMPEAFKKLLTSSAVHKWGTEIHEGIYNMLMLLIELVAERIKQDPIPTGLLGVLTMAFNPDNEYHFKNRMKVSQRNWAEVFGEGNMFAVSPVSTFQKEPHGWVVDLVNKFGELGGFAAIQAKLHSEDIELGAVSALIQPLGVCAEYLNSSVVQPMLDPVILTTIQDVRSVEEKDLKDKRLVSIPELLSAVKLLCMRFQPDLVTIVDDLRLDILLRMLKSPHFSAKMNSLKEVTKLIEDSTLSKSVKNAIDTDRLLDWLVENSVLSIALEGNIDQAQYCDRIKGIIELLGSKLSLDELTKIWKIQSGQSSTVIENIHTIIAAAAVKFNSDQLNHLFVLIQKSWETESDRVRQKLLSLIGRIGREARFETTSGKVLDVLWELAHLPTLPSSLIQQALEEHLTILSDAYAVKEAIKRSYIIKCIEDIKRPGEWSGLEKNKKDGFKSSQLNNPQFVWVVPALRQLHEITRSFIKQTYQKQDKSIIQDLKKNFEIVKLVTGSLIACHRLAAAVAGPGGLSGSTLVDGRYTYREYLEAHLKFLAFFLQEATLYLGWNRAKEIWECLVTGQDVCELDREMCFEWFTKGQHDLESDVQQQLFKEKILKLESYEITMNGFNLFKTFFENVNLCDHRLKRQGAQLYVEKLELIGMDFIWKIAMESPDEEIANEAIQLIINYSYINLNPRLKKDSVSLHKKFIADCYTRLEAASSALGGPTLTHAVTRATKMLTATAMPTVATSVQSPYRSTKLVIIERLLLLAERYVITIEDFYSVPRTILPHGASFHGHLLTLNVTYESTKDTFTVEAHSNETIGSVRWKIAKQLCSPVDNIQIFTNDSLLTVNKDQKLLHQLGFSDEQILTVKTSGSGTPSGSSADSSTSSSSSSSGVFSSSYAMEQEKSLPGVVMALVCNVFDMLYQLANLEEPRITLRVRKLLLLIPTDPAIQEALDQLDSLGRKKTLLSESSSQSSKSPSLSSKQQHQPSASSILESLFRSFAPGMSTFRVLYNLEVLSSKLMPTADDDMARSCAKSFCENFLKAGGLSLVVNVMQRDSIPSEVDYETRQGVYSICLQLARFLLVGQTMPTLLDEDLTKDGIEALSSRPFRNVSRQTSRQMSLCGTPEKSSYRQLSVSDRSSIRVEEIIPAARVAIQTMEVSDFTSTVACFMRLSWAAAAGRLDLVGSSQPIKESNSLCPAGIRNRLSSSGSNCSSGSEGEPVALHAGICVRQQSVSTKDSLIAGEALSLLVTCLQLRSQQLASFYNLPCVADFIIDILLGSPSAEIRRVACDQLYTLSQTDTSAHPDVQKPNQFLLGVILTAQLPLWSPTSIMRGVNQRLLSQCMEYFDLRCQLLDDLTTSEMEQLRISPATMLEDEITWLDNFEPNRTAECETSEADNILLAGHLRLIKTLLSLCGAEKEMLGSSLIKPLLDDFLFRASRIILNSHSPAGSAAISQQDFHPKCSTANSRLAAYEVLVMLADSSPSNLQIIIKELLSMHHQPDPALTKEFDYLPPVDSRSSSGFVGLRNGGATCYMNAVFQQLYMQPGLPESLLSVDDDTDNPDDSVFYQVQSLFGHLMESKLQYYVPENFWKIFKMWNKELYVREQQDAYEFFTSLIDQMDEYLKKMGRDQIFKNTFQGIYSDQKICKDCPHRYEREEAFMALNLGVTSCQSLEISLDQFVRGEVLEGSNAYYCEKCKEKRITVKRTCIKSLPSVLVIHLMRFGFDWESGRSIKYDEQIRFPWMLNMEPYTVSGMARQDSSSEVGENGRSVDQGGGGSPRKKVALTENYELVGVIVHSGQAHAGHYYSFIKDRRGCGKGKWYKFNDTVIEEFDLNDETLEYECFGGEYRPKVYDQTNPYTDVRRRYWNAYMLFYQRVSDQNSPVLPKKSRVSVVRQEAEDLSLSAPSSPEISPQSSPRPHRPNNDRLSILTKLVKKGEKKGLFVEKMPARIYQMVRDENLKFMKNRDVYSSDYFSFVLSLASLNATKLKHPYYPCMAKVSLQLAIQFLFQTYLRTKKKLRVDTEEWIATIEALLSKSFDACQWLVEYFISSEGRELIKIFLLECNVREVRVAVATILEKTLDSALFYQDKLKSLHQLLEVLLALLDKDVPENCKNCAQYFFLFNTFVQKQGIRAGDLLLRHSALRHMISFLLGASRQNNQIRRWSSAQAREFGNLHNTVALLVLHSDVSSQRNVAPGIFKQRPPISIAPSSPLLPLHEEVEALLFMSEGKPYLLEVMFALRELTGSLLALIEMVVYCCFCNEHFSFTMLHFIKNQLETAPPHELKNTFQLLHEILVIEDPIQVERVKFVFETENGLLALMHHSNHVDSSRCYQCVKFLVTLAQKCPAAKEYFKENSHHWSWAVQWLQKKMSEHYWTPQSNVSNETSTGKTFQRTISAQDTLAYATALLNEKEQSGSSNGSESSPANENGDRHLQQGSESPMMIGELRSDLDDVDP
structure (smiles),measurement,setting,value
CN1C(=O)c2ccc(NC(=O)CCl)cc2C1=O,log2 ratio of Biotin-Ahx-Ub-VS probe labelling,USP19,-0.358
same,log2 ratio of Biotin-Ahx-Ub-VS probe labelling,USP24,-0.467
same,log2 ratio of Biotin-Ahx-Ub-VS probe labelling,USP25,-1.54 (active)
same,log2 ratio of Biotin-Ahx-Ub-VS probe labelling,USP28,-1.5 (active)
